Data from PubChem BioAssay (NCI).
Several values for one entry are separate records, joined by “and”; a condition that tells them apart may be missing. Equal values may be shown once. This is part of a sample that, as a whole, favours compounds with a hit. Of some 79,000 tested, about 15% had one in any assay. Where a structure was tested more than once in an assay, its records may differ in their call. Activity calls are given as the source filed them. No stated cut-off is given here; in the data, active means growth inhibition above about 70%; inactive means the rest.

Assays:
[1] = NCI Yeast Anticancer Drug Screen. Data for the rad52 strain (AID 147);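 further: 0% = growth of vehicle-treated control cultures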; settings: S. cerevisiae rad52 mutant growth inhibition, stronger effect = higher value
Method in brief: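 Growth of repair-deficient yeast cells was compared between compound-treated and vehicle-treated cultures to give percent inhibition.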

[2] = NCI Yeast Anticancer Drug Screen. Data for the wt1 strain (AID 149);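 further: 0% = growth of vehicle-treated wt1 cultures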; settings: S. cerevisiae wt1 strain (SPY 50644) growth inhibition, stronger effect = higher value
Method in brief: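 Growth inhibition read against vehicle controls after compound exposure of the wt1 yeast strain.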

[3] = NCI Yeast Anticancer Drug Screen. Data for the rad50 strain (AID 155);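 further: 0% = growth of vehicle-only cultures of the same strain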; settings: S. cerevisiae rad50 strain growth inhibition, stronger effect = higher value
Method in brief: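 Readout: growth inhibition relative to vehicle-treated cultures. Compound exposure was carried out in a genetically defined yeast strain deficient in DNA damage repair.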

[4] = NCI Yeast Anticancer Drug Screen. Data for the mec2-1 strain (AID 157); settings: S. cerevisiae mec2-1 strain, stronger effect = higher value
Method in brief: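 Compounds were applied to mec2-1 yeast cells. Their growth was then compared with that of vehicle-treated cultures to give growth inhibition.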

[5] = NCI Yeast Anticancer Drug Screen. Data for the rad14 strain (AID 159);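 further: 0% = growth of vehicle-treated control cultures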; settings: S. cerevisiae rad14 strain growth inhibition, stronger effect = higher value
Method in brief: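 Growth inhibition vs vehicle controls; genetically altered yeast strain (DNA damage repair defect) treated with test compounds.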

[6] = NCI Yeast Anticancer Drug Screen. Data for the cln2 rad14 strain (AID 165);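 further: 0% = growth equal to vehicle treated cultures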; settings: S. cerevisiae cln2 rad14 strain, stronger effect = higher value
Method in brief: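 Strain: cln2 rad14 yeast, altered in cell cycle control and DNA damage repair. Read-out: growth inhibition vs vehicle.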

[7] = NCI Yeast Anticancer Drug Screen. Data for the wt2 strain (AID 169);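 further: 0% = growth of vehicle-treated yeast cultures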; settings: S. cerevisiae wt2 strain growth inhibition, stronger effect = higher value
Method in brief: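 Growth of compound-treated yeast is measured and expressed as inhibition relative to vehicle-only controls.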

[8] = NCI Yeast Anticancer Drug Screen. Data for the mlh1 strain (AID 171);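 further: 0% = growth of vehicle-treated control cultures of the same strain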; settings: S. cerevisiae mlh1 strain growth inhibition, stronger effect = higher value
Method in brief: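 Test agents were incubated with yeast bearing a defined DNA damage repair or cell cycle control alteration; values are growth inhibition normalised to vehicle-treated cultures.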

[9] = NCI Yeast Anticancer Drug Screen. Data for the sgs1 strain (AID 173);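 further: 0% = growth of vehicle-only control cultures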; settings: S. cerevisiae sgs1 mutant, stronger effect = higher value
Method in brief: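 Strain with an altered DNA repair or cell cycle pathway exposed to compound. Growth then measured. Value = inhibition versus vehicle control.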

[10] = NCI Yeast Anticancer Drug Screen. Data for the mlh1 rad18 strain (AID 175); settings: S. cerevisiae mlh1 rad18 strain growth inhibition, stronger effect = higher value
Method in brief: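 A repair-deficient yeast strain is exposed to test compound, and growth is scored relative to vehicle-treated controls.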

[11] = NCI Yeast Anticancer Drug Screen. Data for the rad18 strain (AID 177); settings: S. cerevisiae rad18 mutant growth inhibition, stronger effect = higher value
Method in brief: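 DNA-repair-defective yeast; compound treatment; growth inhibition scored against vehicle.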

[12] = NCI Yeast Anticancer Drug Screen. Data for the sgs1 mgt1 strain (AID 161);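 further: 0% = growth of cultures given vehicle only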; settings: S. cerevisiae sgs1 mgt1 strain, stronger effect = higher value
Method in brief: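 This yeast growth screen uses a strain with defined DNA-repair lesions; compound-treated growth is compared with vehicle-treated growth.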

[13] = NCI Yeast Anticancer Drug Screen. Data for the CLN2oe strain (AID 163);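 further: 0% = growth of vehicle-only control cultures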; settings: S. cerevisiae CLN2oe strain, stronger effect = higher value
Method in brief: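 Cells of an engineered yeast line with disturbed cell-cycle regulation are treated with compound. Inhibition of growth is then calculated relative to the vehicle-treated reference.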

[14] = NCI Yeast Anticancer Drug Screen. Data for the bub3 strain (AID 167); settings: S. cerevisiae bub3 mutant strain, stronger effect = higher value
Method in brief: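 Readout: yeast growth inhibition, expressed relative to vehicle-only wells. The test organism is a mutant strain from a panel with lesions in DNA repair or checkpoint genes.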

[15] = at 5.0 µM (retest, dose inferred, filed as 0.5)
[16] = at 50.0 µM (retest, dose inferred, filed as 5.0)

Measured: growth inhibition

CC(=O)Oc1ccc(C(=O)c2ccccc2)c(O)c1
active: [1]; at 100.0 µM 96% | [2]; at 100.0 µM 96% | [3]; [16] 95% | [3]; at 50.0 µM 70.2% | [3]; at 100.0 µM 96% | [4]; [16] 99% | [4]; at 100.0 µM 96% | [5]; at 100.0 µM 92% | [6]; [16] 82% | [7]; at 100.0 µM 94% | [8]; at 100.0 µM 96% | [9]; at 100.0 µM 96% | [10]; [16] 98% | [11]; at 100.0 µM 97%
inactive: [1]; at 1.2 µM -7% | [1]; at 3.7 µM -10% | [1]; at 11.0 µM 2% | [1]; at 33.0 µM 28% | [2]; at 1.2 µM -2% | [2]; at 3.7 µM -1% | [2]; at 11.0 µM -4% | [2]; at 33.0 µM 10% | [3]; at 1.2 µM -4% | [3]; at 3.7 µM 1% | [3]; [15] 60% | [3]; at 11.0 µM -2% | [3]; at 33.0 µM 32% | [4]; at 1.2 µM -31% | [4]; at 3.7 µM -5% | [4]; [15] 64% | [4]; at 11.0 µM 2% | [4]; at 33.0 µM 26% | [4]; at 50.0 µM 50% | [5]; at 1.2 µM -24% | [5]; at 3.7 µM -20% | [5]; at 11.0 µM -19% | [5]; at 33.0 µM 21% | [6]; [15] 27% | [6]; at 50.0 µM 58.9% | [7]; at 1.2 µM -3% | [7]; at 3.7 µM 7% | [7]; at 11.0 µM 7% | [7]; at 33.0 µM 21% | [8]; at 1.2 µM -2% | [8]; at 3.7 µM -1% | [8]; at 11.0 µM 0% | [8]; at 33.0 µM 36% | [9]; at 1.2 µM 6% | [9]; at 3.7 µM 10% | [9]; at 11.0 µM 13% | [9]; at 33.0 µM 46% | [10]; [15] 50% | [10]; at 50.0 µM 61.8% | [11]; at 1.2 µM 0% | [11]; at 3.7 µM 13% | [11]; at 11.0 µM 17% | [11]; at 33.0 µM 39%

CCOC(=O)c1csc(Br)n1
active: [3]; at 50.0 µM 98.6% | [4]; at 50.0 µM 99.5% | [12]; at 50.0 µM 97.8% | [14]; at 50.0 µM 99% | [10]; at 50.0 µM 78.3%
inactive: [1]; at 1.2 µM -2% | [1]; at 3.7 µM -3% | [1]; at 11.0 µM -7% | [1]; at 33.0 µM -5% | [1]; at 100.0 µM -9% | [2]; at 1.2 µM 3% | [2]; at 3.7 µM -3% | [2]; at 11.0 µM -3% | [2]; at 33.0 µM -3% | [2]; at 100.0 µM -5% | [3]; at 1.2 µM -5% | [3]; at 3.7 µM 1% | [3]; [15] -4% | [3]; at 11.0 µM 0% | [3]; at 33.0 µM -1% | [3]; [16] -3% | [3]; at 100.0 µM -12% | [4]; at 1.2 µM -7% | [4]; at 3.7 µM -2% | [4]; [15] -16% | [4]; at 11.0 µM -3% | [4]; at 33.0 µM -5% | [4]; [16] -7% | [4]; at 100.0 µM -3% | [5]; at 1.2 µM 0% | [5]; at 3.7 µM 2% | [5]; at 11.0 µM -2% | [5]; at 33.0 µM -4% | [5]; at 100.0 µM -8% | [12]; [15] -18% | [12]; [16] -6% | [13]; at 1.2 µM -2% | [13]; at 3.7 µM -5% | [13]; at 11.0 µM 0% | [13]; at 33.0 µM 0% | [13]; at 100.0 µM -4% | [14]; at 1.2 µM -5% | [14]; at 3.7 µM -4% | [14]; [15] -11% | [14]; at 11.0 µM -6% | [14]; at 33.0 µM -6% | [14]; [16] -7% | [14]; at 100.0 µM -14% | [7]; at 1.2 µM -2% | [7]; at 3.7 µM -2% | [7]; at 11.0 µM -2% | [7]; at 33.0 µM -4% | [7]; at 100.0 µM -4% | [9]; at 1.2 µM -2% | [9]; at 3.7 µM -2% | [9]; at 11.0 µM -1% | [9]; at 33.0 µM -3% | [9]; at 100.0 µM -6% | [10]; [15] -16% | [10]; [16] -18% | [11]; at 1.2 µM -1% | [11]; at 3.7 µM -3% | [11]; at 11.0 µM 1% | [11]; at 33.0 µM -4% | [11]; at 100.0 µM -14%

CCn1ncc(N=O)c1N
81.4% (active) and 51% (inactive): [14]; at 50.0 µM
active: [14]; at 100.0 µM 78% | [10]; [16] 73% | [11]; at 100.0 µM 74%
87.3% (active) and 26.6% (inactive): [10]; at 50.0 µM
70.2% (active) and 51.5% (inactive): [3]; at 50.0 µM
inactive: [2]; at 1.2 µM 6% | [2]; at 3.7 µM 14% | [2]; at 11.0 µM 23% | [2]; at 33.0 µM 24% | [2]; at 100.0 µM 39% | [3]; at 1.2 µM -1% | [3]; at 3.7 µM -1% | [3]; [15] 27% | [3]; at 11.0 µM 6% | [3]; at 33.0 µM 24% | [3]; [16] 61% | [3]; at 100.0 µM 54% | [5]; at 1.2 µM -2% | [5]; at 3.7 µM 4% | [5]; at 11.0 µM 15% | [5]; at 33.0 µM 32% | [5]; at 100.0 µM 41% | [12]; [15] 21% | [12]; [16] 61% | [12]; at 50.0 µM 62.5% and 19.6% | [13]; at 1.2 µM -6% | [13]; at 3.7 µM -5% | [13]; at 11.0 µM 15% | [13]; at 33.0 µM 43% | [13]; at 100.0 µM 53% | [6]; [15] 9% | [6]; [16] 12% | [6]; at 50.0 µM 35.1% and 40.8% | [14]; at 1.2 µM 2% | [14]; at 3.7 µM 9% | [14]; [15] 41% | [14]; at 11.0 µM 33% | [14]; at 33.0 µM 64% | [14]; [16] 68% | [7]; at 1.2 µM 6% | [7]; at 3.7 µM 18% | [7]; at 11.0 µM 26% | [7]; at 33.0 µM 25% | [7]; at 100.0 µM 39% | [8]; at 1.2 µM 3% | [8]; at 3.7 µM 5% | [8]; at 11.0 µM 20% | [8]; at 33.0 µM 35% | [8]; at 100.0 µM 53% | [9]; at 1.2 µM 5% | [9]; at 3.7 µM 16% | [9]; at 11.0 µM 26% | [9]; at 33.0 µM 39% | [9]; at 100.0 µM 61% | [10]; [15] 33% | [11]; at 1.2 µM 1% | [11]; at 3.7 µM 8% | [11]; at 11.0 µM 9% | [11]; at 33.0 µM 51%
